Screening data as filed in PubChem BioAssay.
Spn MK inh = blocks S. pneumoniae mevalonate kinase. purified MK, PK/LDH-coupled NADH absorbance 340 nm. inhibition, % at 10 µM. hit rate 0.48% among 65,000. AID 555;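 active = ranked among the strongest by inhibition in the single 10 µM screen, a fixed top-ranked set picked for dose follow-up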
Spn DPM-DC inh = inhibitors of Streptococcus pneumoniae diphosphomevalonate decarboxylase; purified DPM-DC, PK/LDH coupled NADH fluorescence; calls only at 10 µM; hit rate 0.49% among 65,000; AID 556;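 active = the 320 compounds with the highest percent inhibition in the single-dose primary screen, excluding strongly autofluorescent ones, cut at about 32% in these data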;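 note: kinetic rate of NADH fluorescence loss reporting ADP formed by the decarboxylase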
Abs 340nm = absorbance at 340 nm. compound absorbance at 340 nm, fold over control. fold change at 10 µM. 65,000 tested, under 10 active. AID 708;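 active = at 10 µM dose, initial 340 nm absorbance at least 2 fold that of control wells; inactive = change under 2 fold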;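 note: initial absorbance extrapolated from kinetic A340 decline of NADH oxidation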
NADH coupling = blocks coupling enzymes of NAD/NADH assays; hit rate 0.02% among 65,000; coupled PK/LDH NADH assays, four targets; IC50, µM (highest dose often 10 µM);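 active = single-dose screening hits from any of four coupled enzyme assays that gave an IC50 when retested across doses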;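 note: the DPM-DC format reads NADH fluorescence rather than 340 nm absorbance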
Fluor 339 460 = intrinsic fluorescence of library compounds, ex339/em460 – biochemical, MLSMR library, data from DPM-DC assay, artefact control, profiling panel; compound autofluorescence, ex339/em460 nm, NADH buffer; hits give high values; 1 = no-compound wells, NADH background; fluorescence fold increase at 10 µM; hit rate 5.5% among 65,000; AID 709;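 active = at 10 µM, mean starting fluorescence two-fold or more over control wells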;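 note: signal is the first read of a kinetic run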
Spn PMK inh = blocks S. pneumoniae phosphomevalonate kinase | inhibition, % at 10 µM | hit rate 0.49% among 65,000 | AID 539 | purified PMK, PK/LDH-coupled NADH absorbance 340 nm;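 active = top-ranked compounds by inhibition in the single 10 µM screen, taking a fixed number of the strongest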
Hits are given with their value; - = inactive; . = not tested or not shown; + = active, no number. Most compounds without a hit are left out; they make up all but 6.3% or so of the library.

SMILES	Spn MK inh	Spn DPM-DC inh	Abs 340nm	NADH coupling	Fluor 339 460	Spn PMK inh
Cc1ccccc1C(=O)c1ccc2c(c1)n(C)c(=O)n2C	-	-	-	-	-	-
COc1ccccc1-c1nc(C#N)c(N2CCN(c3ccccc3)CC2)o1	-	-	-	-	-	-
O=C(NCc1nnc(SCC(=O)N2CCN(c3ccccc3)CC2)o1)c1ccco1	42.0	-	-	-	-	-
Cc1cc(NS(=O)(=O)c2ccc(-c3ccccc3)cc2)no1	-	-	-	-	-	-
COC(=O)c1cc(NS(=O)(=O)c2ccc3c(c2)CCC(=O)N3)cc(C(=O)OC)c1	-	-	-	-	-	-
CCOC(=O)N1CCC(NC(=O)c2ccc3c(c2)sc2nc(-c4ccccc4)cn23)CC1	-	-	-	-	2	-
COc1cc(N2CN=c3s/c(=C\c4ccccn4)c(=O)n3C2)cc(OC)c1OC	-	-	-	-	-	-
O=C(c1ccc(=O)oc1)N1CCCc2ccccc21	-	-	-	-	-	-
CCOc1cccc2cc(-c3nnc(NCc4ccco4)s3)c(=O)oc12	-	-	-	-	2.2	-
CCc1ccc2[nH]c(=O)c(CN(CCN(C)C)C(=O)Nc3ccccc3)cc2c1	-	-	-	-	-	-
Cc1cccc(-n2c(N)cc(=O)[nH]c2=S)c1	-	-	-	-	-	-
CCc1cc(C(=O)Cc2nc3ccccc3[nH]2)c(O)cc1O	-	-	-	-	2.3	-
Cc1ccc(S(=O)(=O)c2c(N)n(/N=C/c3ccco3)c3nc4ccccc4nc23)cc1	-	-	-	-	3.2	-
O=c1c2ccccc2nc(COc2ccccc2)n1/N=C/c1ccco1	-	-	-	-	-	-
CCc1cc(C(=O)Cc2ccc(F)cc2)c(O)cc1O	-	-	-	-	-	-
CC(C)(C)c1[nH]nc2c1C(Cc1ccccc1)C(C#N)=C(N)O2 (stereo not given)	-	-	-	-	-	-
CCOc1ccc(C2CC(c3cccc(OC)c3)Nc3ncnn32)cc1 (stereo not given)	-	-	-	-	-	-
COc1cc2c(cc1OC)-c1cc(N3CCCCCC3)nc(=O)n1CC2	-	-	-	-	2.5	-
CCOc1cccc(NC(=O)C2CC(=O)N(C)C(=Nc3cccc(F)c3)S2)c1 (stereo not given)	-	-	-	-	-	-
CCOC(=O)N1CCC(N2C(=O)c3ccccc3C2Nc2ccc3c(C)cc(=O)oc3c2)CC1 (stereo not given)	-	.	-	-	2.5	-
CC(C)(C)c1ccccc1NC(=O)c1ccco1	-	-	-	-	-	-
COc1ccc(N2CCN(CCNS(=O)(=O)c3cccc4nsnc34)CC2)cc1	-	+	-	-	-	33
CCOC(=O)c1[nH]c2ccc(OC)cc2c1NC(=O)C(C)N1CCC2(CC1)OCCO2 (stereo not given)	-	.	-	-	3.8	-
COC(=O)c1[nH]c2ccc(C)cc2c1NC(=O)CCN1CCN(C2CCCCC2)CC1	-	-	-	-	2.9	-
CCc1nn(C(C)C(=O)NC(C)CCc2ccco2)c(=O)c2cc3occc3n12 (stereo not given)	-	-	-	-	-	27
SMILES	Spn MK inh	Spn DPM-DC inh	Abs 340nm	NADH coupling	Fluor 339 460	Spn PMK inh
CCC(=O)Nc1ccc(NC(=O)c2ccccn2)cn1	+	-	-	-	-	-
N#CC1=C(N)N(c2ccccc2)C(c2ccco2)C1(C#N)C#N (stereo not given)	-	.	-	-	2.17	-
CCCn1c(=NC(=O)c2ccc3c(c2)OCO3)c(C#N)cc2c(=O)n3cccc(C)c3nc21	-	-	-	-	-	-
CC(=O)C(Sc1nc(-c2ccco2)nc2c1c(=O)n(C)c(=O)n2C)C(=O)N(C)C (stereo not given)	-	-	-	-	2.2	-
CCOc1ccc(-c2nc3n(c(=O)c2C#N)CCCS3)cc1	-	-	-	-	2.76	-
CCCNC(=O)c1c(C)cc(=O)oc1C	-	-	-	-	2.1	-
CCC(=O)c1cc(F)c(N2CCN(S(=O)(=O)c3ccc(C)cc3)CC2)cc1C	-	-	-	-	-	-
COc1ccc(C(=O)Nc2ccccc2C(=O)NC(C(=O)NCc2ccco2)C(C)C)cc1 (stereo not given)	-	-	-	-	-	28.0
COc1cc2c(cc1OC)-c1cc(NC3CCCCC3)nc(=O)n1CC2	-	-	-	-	-	-
O=C(c1cc2ccccc2oc1=O)N1CCCN(C(=O)c2cc3ccccc3oc2=O)CC1	-	-	-	-	-	-
Cc1ccc(CCNC(=O)c2coc3nc4ccccc4nc23)cc1	-	-	-	-	2.3	-
CCN(CC)CCNC(=O)c1ccccc1N	-	.	-	-	2.3	-
COC(=O)c1[nH]c2ccc(F)cc2c1NC(=O)CCN1CCN(Cc2ccc3c(c2)OCO3)CC1	-	-	-	-	2	-
CCCCN1C(=O)c2ccc(C(=O)NC3=NCCS3)cc2C1=O	-	-	-	-	-	-
CCOCCCn1c(C)nc2c(c1=O)c1nc3ccccc3nc1n2CCC1=CCCCC1	-	-	-	-	2.98	-
COc1ccccc1-c1coc2c(CN3CCN(CCO)CC3)c(O)ccc2c1=O	-	.	-	-	3	-
CCCCCCC(=O)c1c(C)[nH]c(C(=O)OCC)c1C	-	-	-	-	-	-
COc1ccc(S(=O)(=O)Nc2ccccc2C(=O)NC(C)C)cc1OC	-	-	-	-	-	-
CCOc1ccc(C(=O)N2CCN(Cc3ccccc3)CC2)cc1	-	-	-	-	-	-
CC(=O)Nc1ccc(NC(=O)c2c(C)nc3ccccn23)cc1	-	-	-	-	-	-
Cc1cc(OCC(=O)C(C)(C)C)c2c(C)c(C)c(=O)oc2c1	-	.	-	-	2.1	-
COCCCn1c(=NC(=O)c2ccncc2)c(C#N)cc2c(=O)n3cccc(C)c3nc21	-	.	-	-	3.92	-
O=C1Nc2ccc(S(=O)(=O)NCCC3=CCCCC3)c3cccc1c23	-	.	-	-	3.6	-
CCCCCCNC(=O)Cc1nc2nc(C)cc(C)n2n1	-	-	-	-	-	-
O=C1CCCc2c1nc(-c1ccccc1)n2O	93.0	.	-	-	2.11	-
SMILES	Spn MK inh	Spn DPM-DC inh	Abs 340nm	NADH coupling	Fluor 339 460	Spn PMK inh
Cc1ccc(S(=O)(=O)n2nc(-c3cccnc3)nc2N)cc1	-	-	-	-	-	-
Clc1ccc(CSc2nnc(-c3ccccn3)n2Cc2ccco2)c(Cl)c1	-	.	-	-	-	-
CC1=C(C(=O)OCc2ccccc2)C(c2ccco2)C2=C(CC(C)(C)CC2=O)N1 (stereo not given)	-	-	-	-	-	-
CCCCCn1c2nc3ccccc3nc2c2c(=O)n(CC(C)C)cnc21	-	-	-	-	-	-
COc1ccc(-n2nc(C(=O)NCc3ccco3)c3c4ccccc4n(C)c3c2=O)cc1	-	.	-	-	4.8	-
CN(C)S(=O)(=O)c1ccc(C(=O)OCC(=O)c2ccc(OC(F)F)cc2OC(F)F)cc1	-	-	-	-	-	-
Cc1ccc(NC(=O)CSc2nnc(Cn3c(=O)sc4ccccc43)n2C)cc1Cl	-	-	-	-	-	29
CCOC(=O)c1[nH]c2ccc(OC)cc2c1N=CN(C)C	-	-	-	-	2.8	-
